# Measurements reported in PubChem BioAssay.
# For part of these data: Results with a measured potency or affinity are listed apart. Activity calls are given as the source filed them.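 The calls were made as follows, unless noted: active = fitted half-maximal concentration within the tested range, moderate curve steepness, significant signal drop, and little compound fluorescence or bead-linkage interference; inactive = the rest.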
# Columns and labels:
# [1] = molecular target: Cell division control protein 42 homolog (Homo sapiens) (UniProt P60953); experiment: inhibition of fluorescent GTP binding to constitutively active Cdc42 – biochemical, multiplex bead flow cytometry, Bodipy-FL-GTP, dose response (AID 1333;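 active = fitted half-maximal concentration within the tested dose range, moderate curve steepness, a statistically real signal drop, and little compound fluorescence or tag-binding interference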)
# [2] = molecular target: Cell division control protein 42 homolog (Homo sapiens) (UniProt P60953); experiment: inhibition of fluorescent GTP binding to wildtype Cdc42 – biochemical, multiplex bead flow cytometry, Bodipy-FL-GTP, dose response (AID 1334); details: bead-based flow cytometry, Bodipy-FL-GTP binding to GST-Cdc42; at 100 µM (top of the series) unless noted
# [3] = molecular target: GTPase HRas (Homo sapiens) (UniProt P01112); experiment: Ras wt fluorescent GTP loading blockade – biochemical, wildtype, multiplex bead flow cytometry, dose response (AID 1335;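 active = fitted half-maximal concentration within 10 nM to 100 µM, steepness 0.5 to 2, significant signal drop, low assay interference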); details: bead-based flow cytometry, Bodipy-GTP binding to GST-Ras; at 100 µM (top of the series) unless noted
# [4] = tested on: Ras-related protein Rab-7a (dog), GTP binding; experiment: blockers of fluorescent GTP binding to Rab7 – biochemical, wildtype, multiplex bead flow cytometry, dose response (AID 1336; call rule not given here)
# [5] = molecular target: Ras-related C3 botulinum toxin substrate 1 (Homo sapiens) (UniProt P63000); experiment: inhibition of wildtype Rac1 nucleotide loading – biochemical, multiplex bead flow cytometry, dose response (AID 1340;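 active = dose curve with midpoint inside tested range, moderate steepness, plateau gap beyond fit error, low compound glow and bead-link interference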); details: GST-Rac1 beads, Bodipy-FL-GTP binding; at 100 µM (top of the series) unless noted
# [6] = molecular target: GTPase HRas (Homo sapiens) (UniProt P01112); experiment: blockade of GTP loading onto mutant Ras – biochemical, activated mutant, multiplex bead flow cytometry, dose response (AID 1341;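 active = dose-response curve with midpoint inside the tested range, moderate steepness, significant amplitude and little compound fluorescence or bead-attachment interference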;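 also: GST-tagged constitutively activated Ras mutant immobilized on beads and multiplexed with other GTPases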)
# Sequence of GTPase HRas (Homo sapiens) (P01112 whole entry, looked up): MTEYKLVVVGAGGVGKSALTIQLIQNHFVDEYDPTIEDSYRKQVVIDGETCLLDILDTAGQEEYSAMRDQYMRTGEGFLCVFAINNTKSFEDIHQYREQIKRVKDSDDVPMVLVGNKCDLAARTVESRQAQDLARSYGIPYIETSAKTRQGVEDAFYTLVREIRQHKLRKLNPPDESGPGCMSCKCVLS
# Sequence of Cell division control protein 42 homolog (Homo sapiens) (P60953 whole entry, looked up): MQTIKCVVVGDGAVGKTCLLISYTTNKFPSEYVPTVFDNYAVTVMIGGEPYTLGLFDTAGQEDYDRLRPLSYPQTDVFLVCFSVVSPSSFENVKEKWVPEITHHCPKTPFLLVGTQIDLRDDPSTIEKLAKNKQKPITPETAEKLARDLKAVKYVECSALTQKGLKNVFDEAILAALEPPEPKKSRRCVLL
SMILES,outcome [1],"fluorescence, percent of control (lower = inhibition) [2] [%]","GTP binding, percent of control [3] [%]",outcome [4],"GTP binding signal, raw median fluorescence (lower = inhibition) (MCF (arbitrary fluorescence units)) [5]",outcome [6]
Cc1ccc(NC(=S)Nc2ccc3nc(-c4ccccn4)c(-c4ccccn4)nc3c2)cc1C,inactive,53.7,69,inactive,0,inactive
O=c1c2ccc([N+](=O)[O-])cc2ncn1CCOc1ccccc1,inactive,48.1,95.3,inactive,188,inactive
COc1cc(N2CCCC2)c(OC)cc1/C=C(/C#N)c1cccc(Br)c1,inactive,103,110,inactive,228,inactive
CCn1cc(C(=O)O)c(=O)c2cc(F)c(N/N=C/c3ccccc3[N+](=O)[O-])cc21,inactive,32.3,44,inactive,110,inactive
O=C(Nc1c(F)cccc1F)c1cnc(N2CCN(c3ccccn3)CC2)c2ccccc12,inactive,97,199,inactive,217,inactive
COc1cc(/C=N/NC(=O)CN(Cc2ccco2)S(=O)(=O)c2ccccc2)ccc1O,inactive,32.8,46.1,inactive,104,inactive
Cc1cc(/C=c2\sc3nc4ccccc4n3c2=O)c(C)n1-c1ccc(C(=O)O)cc1,inactive,18.4,70.1,inactive,204,inactive
C=CCN(CC=C)S(=O)(=O)c1ccc(C(=O)Nc2nc3c(s2)CCc2ccccc2-3)cc1,inactive,51.4,57.3,inactive,0,inactive
CCOc1cccc(/C(O)=C2/C(=O)C(=O)N(CCOC)C2c2ccncc2)c1 (stereo not given),inactive,46.9,57.7,inactive,0,inactive
Cc1ccc(C2=NN(CCC(=O)NCc3ccc4c(c3)OCO4)C(=O)CC2)cc1,inactive,51.3,60.2,inactive,207,inactive
COc1cccc(OCc2c(C)cccc2C)c1C(=O)O,inactive,56.5,209,inactive,52.5,inactive
Cc1ccc(OCCn2cc(C(=O)O)c3ccccc32)cc1,inactive,45.4,96.7,inactive,280,inactive
CC(C)Nc1nnc(SCC(=O)Nc2ccc3c(c2)C(=O)c2ccccc2C3=O)s1,inactive,43.2,50.9,inactive,0,inactive
COc1cc2c(C)nc3c(c(C)nn3-c3ccccc3)c2cc1OC,inactive,32.3,71.7,inactive,167,inactive
NS(=O)(=O)c1ccc(Nc2nc(-c3ccc(O)cc3O)cs2)cc1,inactive,25.1,67.8,inactive,152,inactive
NC(=O)N=Nc1c(O)[nH]c2c(Br)cc(Br)cc12,inactive,37.2,81.4,inactive,213,inactive
Nc1nonc1C(=O)NCCN=Cc1cc(Cc2ccccc2)cc(Br)c1O,inactive,55.5,59,inactive,192,inactive
COc1ccc(C(=O)C2CCCN(C(=O)c3cc4nc(C)cc(C)n4n3)C2)cc1F (stereo not given),inactive,41.4,95.1,inactive,274,inactive
Cc1ccccc1Nc1cc(C(=O)O)c2ccccc2n1,inactive,62.2,86.6,inactive,32.7,inactive
O=C(O)c1nnn(Cc2ccccc2)c1C(=O)O,inactive,60.5,82.2,inactive,33,inactive

SMILES,outcome [1],"fluorescence, percent of control (lower = inhibition) [2] [%]","GTP binding, percent of control [3] [%]",outcome [4],"GTP binding signal, raw median fluorescence (lower = inhibition) (MCF (arbitrary fluorescence units)) [5]",outcome [6]
Cc1ccc(Nc2cc(C(=O)O)c3ccccc3n2)cc1C,inactive,60.9,84.7,inactive,31.9,inactive
CCCOC(=O)c1c(NC(=O)CCC(=O)O)sc2c1CCCCC2,inactive,32.9,79,inactive,282,inactive
CCN1CCN(c2nc3c(c(=O)n(C)c(=O)n3C)n2Cc2cccc3ccccc23)CC1,inactive,43.1,92.2,inactive,314,inactive
Cc1ccc(OCc2ccccc2C)c(C(=O)O)c1,inactive,58.3,207,inactive,54.4,inactive
O=S(=O)(Nc1ncn[nH]1)c1ccc2ccccc2c1,inactive,62.3,70.5,inactive,224,inactive
O=C(N/N=C/c1ccco1)c1ccc(C(=O)N/N=C/c2ccco2)o1,inactive,32.1,72.4,inactive,184,inactive
CCCCOC(=O)c1cccnc1SCCc1ccccc1,inactive,48.2,125,inactive,69.8,inactive
NC(=S)Nc1cccc2cc3ccccc3cc12,inactive,75.3,120,inactive,137,inactive
CCc1c(C)nc2c(C#N)c[nH]n2c1=O,inactive,39,54.3,inactive,114,inactive
CSc1nnc(-c2cc(Br)ccc2N=Cc2c(C)[nH]n(-c3ccccc3)c2=O)c(=O)[nH]1,inactive,24.2,67.4,inactive,183,inactive
COc1cc(/C=N/NC(=O)CSc2n[nH]c(=O)[nH]c2=O)cc(OC)c1O,inactive,36,78.9,inactive,178,inactive
O=C(N/N=C/c1ccc([N+](=O)[O-])o1)c1cn(-c2ccccc2)nc1-c1ccc(Cl)cc1,inactive,31.7,77,inactive,207,inactive
CCOC(=O)c1cccnc1SCCc1ccccc1,inactive,125,155,inactive,95.5,inactive
O=C(O)/C=C/c1cn(Cc2ccccc2)nc1-c1ccccc1,inactive,101,72.4,inactive,175,inactive
O=C(Nc1cccc(-c2nc3ncccc3o2)c1)c1sc2ccccc2c1Cl,inactive,88.9,340,inactive,343,inactive
O=C(CSc1ccc2nnc(-c3cccs3)n2n1)N1CCCC1,inactive,33,74.6,inactive,178,inactive
CCN(CC)c1ccc(-c2nn3c(-c4cccnc4)nnc3s2)cc1,inactive,72.7,46.9,inactive,126,inactive
C/C(=N\Nc1ccc(S(N)(=O)=O)cc1[N+](=O)[O-])c1ccc2c(c1)OCO2,inactive,36.3,79.8,inactive,220,inactive
O=c1nc2c(O)cccn2c2c1c(=O)[nH]c1ccccc12,inactive,33.4,44.6,inactive,93,inactive
COc1ccc(C=O)cc1CSc1ncccc1C(=O)O,inactive,61.6,88.9,inactive,33.8,inactive

SMILES,outcome [1],"fluorescence, percent of control (lower = inhibition) [2] [%]","GTP binding, percent of control [3] [%]",outcome [4],"GTP binding signal, raw median fluorescence (lower = inhibition) (MCF (arbitrary fluorescence units)) [5]",outcome [6]
COc1cc2[nH]c(=S)nc(NC3CCCC3)c2cc1OC,inactive,25.9,56.7,inactive,124,inactive
CCCOc1ccc(C(CC(=O)O)NC(=O)c2sc3ccccc3c2Cl)cc1 (stereo not given),inactive,28.6,78.9,inactive,258,inactive
C/C(=N\NC(=O)c1ccc(Cl)c(S(=O)(=O)Nc2ccccc2Cl)c1)c1ccncc1,inactive,38.1,54,inactive,92,inactive
O=C(N/N=C(\c1ccccc1)c1ccccn1)c1cccc([N+](=O)[O-])c1,inactive,31.4,68.7,inactive,143,inactive
CCCCCCOc1ccc(C#CC(=O)c2ccc([N+](=O)[O-])cc2)cc1,inactive,54.3,199,inactive,56.6,inactive
Cc1cc(-c2n[nH]c(=S)n2/N=C/c2cccc([N+](=O)[O-])c2)n[nH]1,inactive,35,51,inactive,102,inactive
COc1ccccc1C(=O)N=Nc1c(O)[nH]c2ccc([N+](=O)[O-])cc12,inactive,23.9,51.1,inactive,115,inactive
CCOC(=O)Cn1nnnc1CN(Cc1cccs1)Cc1cc2cc(C)cc(C)c2[nH]c1=O,inactive,81.6,161,inactive,171,inactive
O=C(NC1CC2CCCC(C1)N2C(=O)Nc1ccc(Cl)c(C(F)(F)F)c1)C1CC1 (stereo not given),inactive,94.3,162,inactive,185,inactive
CCOc1cc(/C=C2\SC(=O)N=C2N)ccc1O,inactive,40.7,81,inactive,174,inactive
Cc1ccc(C)c(N(CC(N)=O)S(C)(=O)=O)c1,inactive,103,135,inactive,164,inactive
N#Cc1c(-c2cccc(Br)c2)cc(-c2ccco2)[nH]c1=O,inactive,23.1,58.9,inactive,182,inactive
CCOc1nnc(C)c2c(C)n(-c3ccc(Cl)cc3)nc12,inactive,52.2,66.3,inactive,197,inactive
O=S1(=O)N=C(N(CCO)/N=C/C=C/c2ccccc2)c2ccccc21,inactive,22.8,35.3,inactive,101,inactive
Cn1c(=O)c2c(ncn2CC(O)CNc2cccc(Cl)c2)n(C)c1=O (stereo not given),inactive,47.1,101,inactive,363,inactive
CC(C)Sc1nc(-c2ccccc2)cc(=O)[nH]1,inactive,88.8,156,inactive,170,inactive
O=C(O)CCN1C(=O)/C(=C\c2ccc(-c3nc4ccccc4s3)o2)SC1=S,inactive,54.9,63.4,inactive,88.8,inactive
COc1cccc(/C=N/Nc2nn3cnnc3c3ccccc23)c1O,inactive,35.9,44.6,inactive,126,inactive
COCCNc1nc(=S)[nH]c2cc(OC)c(OC)cc12,inactive,35.9,43.7,inactive,103,inactive
Cc1ccc(C)c(N2CCN(C(=O)CN(C)S(=O)(=O)c3ccc4c(c3)CCC(=O)N4)CC2)c1,inactive,41.8,65.9,inactive,156,inactive
